MsrA act – bovine MsrA enzyme activators, primary screen, biochemical, absorbance, HTS | activation, % at 10.6 µM | actives 0.3% (n = 360,000) | Methionine sulfoxide reductase A (Bos taurus) | purified bovine MsrA, absorbance read-out; in the data active means activation above about 7.5%;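 further: 0% = vehicle and 100% = reference activator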
NadD inh – inhibitors of S. aureus NadD, primary screen, biochemical, colorimetric, uHTS. Nicotinate-nucleotide adenylyltransferase NadD (Staphylococcus aureus N315). purified NadD enzyme, colorimetric absorbance read-out. inhibition, % at 20 µM. actives 0.78% (n = 360,000); in the data active means inhibition above about 26%
MsrA inhibitor – bovine MsrA enzyme inhibitors, primary screen, biochemical, absorbance, HTS. purified bovine MsrA, absorbance read-out. inhibition, % at 15.5 µM. actives 0.75% (n = 360,000). AID 651718, 2012;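 further: 0% = vehicle wells with enzyme and 100% = reference inhibitor wells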
rCAG binder – binders of r(CAG) RNA repeats, primary screen, biochemical, fluorescence; inhibition, % at 3 µM; AID 651821, 2012; actives 1.3% (n = 370,000); r(CAG) RNA repeat, TO-PRO-1 dye displacement fluorescence;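 active means inhibition above the plate cutoff, the mean of all test compounds on that plate plus 3 SD, cut at about 35% in these data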;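 further: 0% = DMSO alone and 100% = 100 µM mitoxantrone as full dye displacement; higher means more dye released from RNA so lower well fluorescence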
MsrA inh confirm – bovine MsrA inhibitors, retest, confirmation, biochemical, absorbance, HTS; shares compounds with MsrA inhibitor; purified bovine MsrA, absorbance read-out; inhibition, % at 15.5 µM; actives 41% (n = 2,300); AID 651822, 2012;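 further: coupled to thioredoxin reductase with NADPH and selenocystamine and DMSO as substrate; 0% = vehicle only and 100% = full effect of reference inhibitor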
Numbers without * were called inactive. An excerpt weighted towards active compounds, which were near 2.7% of everything screened. Unless noted, no stated cut-off is given here; in the data, active means inhibition above about 4.5%; inactive means the rest.

Results for CCOC(=O)CN1N=C(/C=C/c2ccc(OCC)cc2)CCC1=O ?
MsrA act: -6; NadD inh: -2; MsrA inhibitor: 7.2*; rCAG binder: -5; MsrA inh confirm: 4

What do the screens show for `CN1/C(=C/C(=O)C2CC2)C(C)(C)c2ccccc21`?
MsrA act: -2; NadD inh: 0; MsrA inhibitor: 5.8*; rCAG binder: -4; MsrA inh confirm: 5.1*

How did CC(/C=N/NC(=O)c1nnn(-c2nonc2N)c1C(C)C)=C\c1ccco1 do in these assays?
MsrA act: -10; NadD inh: 0; MsrA inhibitor: 4.9*; rCAG binder: 7; MsrA inh confirm: 5.8*

Results for O=C(N/N=C/c1cccc(OCC(=O)N2CCCC2)c1)C(=O)Nc1ccccc1F ?
MsrA act: -2; NadD inh: -3; MsrA inhibitor: 2; rCAG binder: -6

What do the screens show for `CC(NC(=O)c1ccc(=O)oc1)c1ccccc1` (stereo unspecified)?
MsrA act: -5; NadD inh: -2; MsrA inhibitor: 7.2*; rCAG binder: 1; MsrA inh confirm: 7.4*

Results for O=C(O)c1ccc(/C=N/Nc2ccc(F)cc2F)cc1 ?
MsrA act: -4; NadD inh: 2; MsrA inhibitor: 5.6*; rCAG binder: 3; MsrA inh confirm: 4

How did O=C(Nc1ccc(O)cc1)/C(=C\C=C\c1ccccc1)NC(=O)c1ccccc1 do in these assays?
MsrA act: -7; NadD inh: -5; MsrA inhibitor: 1; rCAG binder: 7

How did Cc1cc(N/C=C/C(=O)c2cccc3ccccc23)no1 do in these assays?
MsrA act: -4; NadD inh: -1; MsrA inhibitor: 4.7*; rCAG binder: 2; MsrA inh confirm: 2

How did CC(=O)N1c2ccc(S(=O)(=O)N(C)Cc3ccccc3)cc2CC1C (stereo unspecified) do in these assays?
MsrA act: 0; NadD inh: -6; MsrA inhibitor: -1; rCAG binder: -2

What do the screens show for `O=C(O)c1cc([N+](=O)[O-])ccc1C(=O)Nc1cccc([N+](=O)[O-])c1`?
MsrA act: -4; NadD inh: -2; MsrA inhibitor: 0; rCAG binder: -2

How did Cc1cc(NC(=O)CSc2nnc(-c3c[nH]c4ccccc34)n2C)no1 do in these assays?
MsrA act: -2; NadD inh: -2; MsrA inhibitor: -1; rCAG binder: 3

Results for O=C(O)c1cccc(Cn2c(Cl)c(/C=N/NC(=O)c3ccco3)sc2=O)c1 ?
MsrA act: -6; NadD inh: -2; MsrA inhibitor: 7.0*; rCAG binder: 10; MsrA inh confirm: 7.4*

How did NC1=NC(=O)/C(=C/c2cccs2)S1 do in these assays?
MsrA act: -4; NadD inh: 2; MsrA inhibitor: 6.2*; rCAG binder: 1; MsrA inh confirm: 4

What do the screens show for `CCOC(=O)c1ccc(N=Nc2c(C)c(C#N)c(O)[nH]c2=O)cc1`?
MsrA act: -2; NadD inh: 12; MsrA inhibitor: 1; rCAG binder: 5

What do the screens show for `COc1ccc(C2/C(=C(/O)c3cnn(-c4ccccc4)c3C)C(=O)C(=O)N2CCN(C)C)cc1OC` (stereo unspecified)?
MsrA act: -4; NadD inh: -3; MsrA inhibitor: 9.3*; rCAG binder: 7; MsrA inh confirm: 2

What do the screens show for `O=C(Nc1ccc(OC(F)(F)F)cc1)C1CCCN(C(=O)c2ccc(Cl)cc2)C1` (stereo unspecified)?
MsrA act: 7; NadD inh: -8; MsrA inhibitor: -2; rCAG binder: 1

How did Cc1nnc(SCC(=O)NC2CC2)n1CC1CCCO1 (stereo unspecified) do in these assays?
MsrA act: -2; NadD inh: 3; MsrA inhibitor: -1; rCAG binder: 3

Results for O=Cc1ccc(N2CCCC2)c([N+](=O)[O-])c1 ?
MsrA act: -4; NadD inh: -2; MsrA inhibitor: 6.7*; rCAG binder: -1; MsrA inh confirm: 4.8*

How did COc1ccc(-c2nc(=S)c3c(n2CCN2CCOCC2)CC(C)(C)OC3)cc1 do in these assays?
MsrA act: -12; NadD inh: -1; MsrA inhibitor: 4.9*; rCAG binder: 0; MsrA inh confirm: 4

Results for O=C(O)c1ccc(N(Cc2ccccc2)S(=O)(=O)c2ccccc2)cc1 ?
MsrA act: 0; NadD inh: -5; MsrA inhibitor: -2; rCAG binder: 6

What do the screens show for `COc1ccc(-c2cc(C(F)F)nc(-n3nc(C)cc3C)n2)cc1`?
MsrA act: -3; NadD inh: 1; MsrA inhibitor: 15*; rCAG binder: -7; MsrA inh confirm: 16*

What do the screens show for `CCOC(=O)N1CCN(C(=O)c2cccn3c(=O)c4sccc4nc23)CC1`?
MsrA act: -1; NadD inh: -7; MsrA inhibitor: 5.7*; rCAG binder: -5; MsrA inh confirm: 4

What do the screens show for `NC(=S)N/N=C/c1ccc(-c2cccc([N+](=O)[O-])c2)o1`?
MsrA act: -3; NadD inh: 11; MsrA inhibitor: 5.1*; rCAG binder: 11; MsrA inh confirm: 7.6*

How did Nc1ccc2nc(CCCCCCCCc3nc4ccc(N)cc4[nH]3)[nH]c2c1 do in these assays?
MsrA act: -5; NadD inh: 20; MsrA inhibitor: 1; rCAG binder: 0

How did N#C/C(=N/Nc1ccc(S(=O)(=O)N2CCOCC2)cc1)C(N)=O do in these assays?
MsrA act: -4; NadD inh: -7; MsrA inhibitor: 6.6*; rCAG binder: 1; MsrA inh confirm: 3

Results for CC(=O)Cc1nsc(NC(=O)c2ccc(-c3ccc(F)cc3)o2)n1 ?
MsrA act: -6; NadD inh: -9; MsrA inhibitor: 7.0*; rCAG binder: 11; MsrA inh confirm: 5.4*

How did CC(C)[C@H](NC(=O)OC(C)(C)C)C(=O)NCC1CCC(C(=O)N[C@@H](Cc2ccccc2)C(=O)O)CC1 (stereo partly specified) do in these assays?
MsrA act: -2; NadD inh: 4; MsrA inhibitor: 0; rCAG binder: 5

Results for O=C(/C(C=Nc1ccc(Br)cc1)=C(/O)c1ccco1)C(F)(F)F ?
MsrA act: -4; NadD inh: -6; MsrA inhibitor: 4.8*; rCAG binder: 5; MsrA inh confirm: 3

Results for CC1(C)Cc2c(c(=S)nc(-c3ccccc3)n2CCOCCO)CO1 ?
MsrA act: 1; NadD inh: 6; MsrA inhibitor: 1; rCAG binder: 5

How did COc1ccc(CCNS(=O)(=O)c2cc(/C=C/C(=O)O)ccc2C)cc1OC do in these assays?
MsrA act: -7; NadD inh: -1; MsrA inhibitor: 0; rCAG binder: 6

Results for COCCNc1oc(/C=C/c2ccccc2)nc1C#N ?
MsrA act: -6; NadD inh: -7; MsrA inhibitor: 5; rCAG binder: -3

Source: PubChem BioAssay (several laboratories)
